This is a sample that favours compounds with a hit; in the whole collection about 2.1% have one here.
NFkB transloc inh: blocks IL-1B driven NFkB nuclear translocation in HUVEC cells. HUVEC IL-1B NFkB p65 nuclear translocation imaging. actives 0.43% (n = 94,000). inhibition, % at 2 µM;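 active = inhibition above about 30% together with a positive call from visual inspection of the well image, limit read from the data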;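 note: nuclear over cytoplasmic p65 intensity ratio measured by imaging; 0% = IL-1B stimulated DMSO wells and 100% = unstimulated DMSO wells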
IL1B NFkB pot: enhances IL-1B driven NFkB nuclear translocation; actives 0.3% (n = 94,000); activation, % at 2 µM; HUVEC IL-1B NFkB p65 nuclear translocation imaging;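 active = activation above 40%, about the mean plus 3 SD, also judged a hit on visual image review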;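 note: percent activation is computed from the nuclear over cytoplasmic p65 intensity ratio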
Measles CPE: protection of cells from measles virus | actives 1.5% (n = 140,000) | protection (pct of control), % at 4 µM | Measles virus-infected cells, CPE protection, absorbance; in the data active = protection mostly above about 24%, no sharp cut-off; inactive = mostly below about 26%
HUVEC tox IL1B: HUVEC cytotoxicity counter-screen, IL-1B stimulated; HUVEC cell count loss, Hoechst imaging; cell count reduction, % at 2 µM; actives 0.41% (n = 94,000); AID 845;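 active = cell count reduction more than 3 SD above the screen-wide mean, cut at about 70% in these data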;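 note: normalized per plate to untreated control cells as the no-loss baseline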
Starred values were filed as active, the others as inactive; nt = no result given.

SMILES	NFkB transloc inh	IL1B NFkB pot	Measles CPE	HUVEC tox IL1B
O=C1CC(N2CCCN(C3CC(=O)N(c4ccc(F)cc4)C3=O)CC2)C(=O)N1c1ccc(F)cc1 (stereo not given)	-10	10	55*	-9
CCOc1cc(C)c(-c2onc(C(F)(F)F)c2-c2csc(C)n2)c(O)c1	3	-3	45*	1
CC(C)C(=O)Nc1cc(S(=O)(=O)Nc2ccc(Cl)cc2)ccc1Cl	nt	nt	45*	nt
Cc1c(C(=O)N2CCCC2)oc2c1-c1[nH]ncc1CC2	nt	nt	31*	nt
O=C(CSc1nc2ccccc2c(=O)n1Cc1ccco1)N1CCCCCC1	-1	1	45*	25
CCn1c(SCc2ccc(F)cc2)nnc1-c1nn(-c2ccccc2)ccc1=O	-7	7	55*	24
Cc1cn(C(=O)C(C)N2C(=O)c3ccccc3C2=O)c(C)n1 (stereo not given)	-6	6	9	87*
CC(C)(C)NC(=O)COc1ccc(CNCc2cccs2)cc1	-5	5	4	2
CCc1nnc(NC(=O)c2cc(S(=O)(=O)N(CC)CC)ccc2Cl)s1	13	-13	9	-2
CCCC(c1nnnn1Cc1ccccc1)N1CCC(C(N)=O)CC1 (stereo not given)	-24	24	12	-3
O=c1[nH]c(CSc2nnc(-c3ccccc3)n2-c2ccccc2)nc2ccccc12	nt	nt	28*	nt
CCN(CC)S(=O)(=O)c1cccc(C(=O)N[C@H](C(=O)OCC(N)=O)C(C)C)c1	34*	-34	18	26
CC1CN(c2ccc(S(=O)(=O)N3CCOCC3)cn2)CC(C)O1 (stereo not given)	40*	-40	2	2
Cc1ccc(C(=O)O/N=C2\CCCc3ccccc32)cc1	-1	1	7	8
C/C(=N\NC(=O)c1ccc(CSc2cccc3cccnc23)cc1)C1CCCCC1	nt	nt	12	nt
COc1ccc2c3c(cccc13)NN=C2C	30*	-30	nt	29
CCOC(=O)c1c(/N=C/c2cc([N+](=O)[O-])ccc2O)sc(C)c1C	nt	nt	23	nt
Cc1ccc(S(=O)(=O)c2nc(-c3ccccc3)oc2NCc2cccnc2)cc1	32*	-32	23	16
COc1ccccc1-n1c(SCC(=O)NC2CCCCC2)nc2c(c1=O)SCC2	21	-21	54*	14
O=c1[nH]c2ccccc2n2c(-c3ccncc3)nnc12	nt	nt	3	nt
C[n+]1ccn(CC(=O)c2ccc(Cl)cc2)c1	nt	nt	39*	nt
O=C(CSc1nnnn1-c1cccc2c1CCCC2)N1CCCCC1	-38	38	20	-8
O=C(OCn1nnc2ccccc2c1=O)c1ccc2ccccc2n1	-13	13	4	-9
Cc1cccc2nc(CSc3ccccc3C(=O)O)cn12	nt	nt	54*	nt
Cc1ccc(Nc2nnc(C3C(=O)N(C)C4(C)CC3c3cc(Br)ccc3O4)s2)cc1 (stereo not given)	nt	nt	22	nt
SMILES	NFkB transloc inh	IL1B NFkB pot	Measles CPE	HUVEC tox IL1B
O=C(c1scc2c1CCCC2)N1CCCCC1	-18	18	36*	4
Cc1ccc(Nc2cc(C)nn2-c2nc(C)cc(=O)[nH]2)cc1	78*	-78	3	14
CCc1ccc(OCC(=O)NC(NC(=S)Nc2ccc(Cl)cc2)C(Cl)(Cl)Cl)cc1 (stereo not given)	nt	nt	3	nt
CCc1ccc(C(=O)/C=C/c2ccc([N+](=O)[O-])o2)cc1	44*	-44	1	-18
COC(=O)c1sccc1NC(=O)c1csc(C)c1	-12	12	25*	-72
O=C(NCc1ccccc1)c1cccc(NC(=O)c2ccco2)c1	4	-4	4	17
Cc1ccccc1Nc1nc2ccccc2s1	nt	nt	43*	nt
COc1cc(OC)cc(-c2nnc(SCC(=O)N3CCCc4ccccc43)o2)c1	-3	3	35*	-22
CCCN1Cc2cccc(C(=O)N3CCN(c4ccccc4)CC3)c2C1=O	-32	32	11	94*
COc1ccc2c(c1)C1CC(C)(NC(=O)C1C(=O)c1ccccc1)O2 (stereo not given)	5	-5	4	-5
CC(C)Cn1cnc2c1c(=O)n(CC(=O)Nc1ccc3c(c1)OCO3)c(=O)n2Cc1ccccc1	33*	-33	5	72*
CCC(=O)N1CCc2cc(S(=O)(=O)N3CCN(C(=O)c4ccco4)CC3)ccc21	-16	16	8	-47
COc1ccccc1OCCn1c(C(C)O)nc2ccccc21 (stereo not given)	0	-1	76*	6
C=CCn1c(SCC(=O)c2cccs2)nc2sc(C)c(C)c2c1=O	7	-7	8	14
O=c1oc(-c2ccccc2NS(=O)(=O)c2ccc3ccccc3c2)nc2ccccc12	nt	nt	39	nt
COC(=O)C1=C(C(=O)c2ccc(C)cc2)C(c2ccc(OC)c(OC)c2)n2nnnc2N1 (stereo not given)	17	-17	6	8
